Screening results deposited in PubChem by National Center for Advancing Translational Sciences (NCATS).
HCV inhibitor – qHTS Assay for Inhibitors of Hepatitis C Virus (HCV); Huh7.5.1 HCVcc-Cre infection, luciferase reporter, 44 h; Potency, µM (titrated, usually from 41.8 µM), without a hit: at the highest dose activity change, negative = inhibition, most hits filed as inhibitors; 340,000 tested, 3.4% active
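HCVcc-Cre virus at an moi near 0.5 was added right after compound to cells cultured 4 h from seeding (1,000 cells/well). Luciferase activity was determined 44 h later, 15 min after substrate addition at RT.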
Pf growth 96h – Primary qHTS for delayed death inhibitors of the malarial parasite plastid, 96 hour incubation; P. falciparum luciferase reporter growth, 96 h; Potency, µM (doses to about 28.7 µM), inactives show at the highest dose activity change, negative = inhibition, hits mostly inhibitors; 320,000 tested, 6.9% active
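Compounds incubated with erythrocytes infected by luciferase-expressing P. falciparum (2% hematocrit, 0.05% parasitemia final) for 96 hours, 37 C in 5% CO2. Growth inhibition scored as decreased luciferase luminescence.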
AMA1-RON2 inh – qHTS for Inhibitors of AMA1-RON; Towards Development of Antimalarial Drug Lead: Primary Screen | AlphaScreen AMA1-biotinylated RON2 peptide binding | Potency, µM (series often up to 58.2 µM), for the others: top-dose activity change, negative = inhibition, actives largely listed as inhibitors | 360,000 tested, 0.2% active | AID 720542, 2013;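 further: 0% = vehicle wells and -100% = peptide control; nearly all actives have a fitted effect of over 45% in size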
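AMA1 (3D7) with his tag at 25 nM final met compounds first, then biotinylated RON2 peptide at 25 nM; detection used donor plus acceptor beads, 10 µg/mL apiece, read by AlphaScreen after 30 min at room temperature.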
Pf growth 48h – Primary qHTS for delayed death inhibitors of the malarial parasite plastid, 48 hour incubation; P. falciparum luciferase growth in erythrocytes, 48 h; Potency, µM (top dose mostly 28.7 µM), for the others: top-dose activity change, negative = inhibition, actives largely listed as inhibitors; 310,000 tested, 5.9% active; AID 504832, 2011
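Read-out is firefly luciferase luminescence from an integrated reporter in P. falciparum, so falling signal marks reduced parasite growth. Infected erythrocytes were at 2% hematocrit and 0.1% parasitemia (final) in Albumax-supplemented RPMI 1640.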
Numbers without * were called inactive; ? = inconclusive; · = no result shown; [ ] = another dose, or the depositor's remark. The list is not random: actives were taken first. Their share in the collection is about 11%. The call rests on the fitted dose curve; in most records, active means well fitted curve in the direction sought with a large enough effect; inconclusive means small, poorly fitted or top-dose-only effect, or another doubt; inactive means no such curve, though single readings can be large; an effect the other way counts as inactive or inconclusive. Unless noted, on the % scale 0 is the no-effect control and ±100 the full control effect; potency means the concentration at half of the fitted maximal effect.

SMILES | HCV inhibitor | Pf growth 96h | AMA1-RON2 inh | Pf growth 48h
COc1ccc(C2C=C(c3ccc(Cl)cc3)Nc3nc(NC(C)=O)nn32)cc1 (stereo unspecified) | · | -13.2% | · | ?
COc1ccc(C(=O)C2CCCN(S(=O)(=O)c3ccccc3F)C2)c(C)c1 (stereo unspecified) | ? | ? | 47.5% | -17.8%
O=C(N/N=C/c1ccc2c(c1)OCO2)c1cc(-c2ccccc2Cl)nc2ccccc12 | 34.4% | 10.4µM* | 1.9% | ?
CC(C)C[C@H]1CN=C(N(C)C)N1CCCCc1ccccc1 | ? | ? | -1.3% | 5.22µM*
CCSc1nnc(NC(=O)[C@@H](NC(=O)c2cc(OC)cc(OC)c2)C(C)C)s1 | 4.8% | 12.4% | 14.7% | 0.2%
CC(C)C(=O)N1CCC1(C)C(=O)Nc1ccc2[nH]ccc2c1 (stereo unspecified) | · | · | 4.8% | ·
O=C(O)CCCN1C(=O)C(=O)/C(=C(/O)c2ccccc2)C1/C=C/c1ccccc1 (stereo unspecified) | 3.1% | 64.3% | 5.5% | 21.2%
O=C(NCc1ccccc1)C1=C[C@H](c2csc3ccccc23)C[C@H](OCc2ccc(CO)cc2)O1 | ? | 13.1µM* | -0.8% | 9.28µM*
COc1ccc(S(=O)(=O)N2CCCCC2)cc1NC(=O)C1CC(=O)N(Cc2ccccc2)C1 (stereo unspecified) | -2.5% | 11.7µM* | 3.2% | 13.1µM*
CCOC(=O)CC1=CCc2c1ccc(OC)c2OC | -19.2% | · | 11.6% | ·
Cc1nc(CS(=O)(=O)c2ccc(Cl)cc2)cc(Sc2ccc(Cl)cc2)n1 | ? | 2.33µM* | -1.1% | 3.29µM*
O=S(=O)(c1ccc(F)cc1)N1CCN(CC(O)COc2ccccc2F)CC1 (stereo unspecified) | 2.8% | -4.3% | ? | 5.1%
COC(=O)C1=C(c2ccc(C(C)=O)cc2)C[C@@H]2CC[C@H]1N2C(=O)NCCOc1ccccc1Cl | ? | ? | -0.4% | ?
Cc1onc(-c2c(Cl)cccc2Cl)c1C(=O)Nc1ccc2c(C(F)(F)F)cc(=O)oc2c1 | ? | 2.33µM* | 9.6% | ?
COc1cc(-n2c(N)c(C(=O)NCc3ccco3)c3nc4ccccc4nc32)cc(OC)c1OC | -21.6% | 13.1µM* | 18.5% | 11.7µM*
COCCNC(=O)C1(C)CCN(Cc2ccc3ccccc3c2Br)C1 (stereo unspecified) | · | · | -0.1% | ·
Oc1cccc2c(NC(=S)Nc3ccc(OC(F)F)cc3)cccc12 | -15.5% | ? | 18.2% | 2.3%
C=Cc1cc(OC)c2c(c1)c(=O)oc1c2cc(OC)c2c(O)ccc(C3OC(C)C(O)C(C)(O)C3O)c21 (stereo unspecified) | 1µM* | · | -10.7% | ·
Cc1ncc(CN2CCCC(C(=O)c3sccc3C)C2)s1 (stereo unspecified) | -8.0% | 11.7µM* | -0.8% | -15.7%
COc1ccc(/C=C/C(=O)Nc2ccccc2Cl)cc1S(=O)(=O)N1CCOCC1 | ? | 10.4µM* | 0.0% | 10.4µM*
COc1ccc(-n2c(N)c(C(=O)NCc3ccco3)c3nc4ccccc4nc32)cc1 | ? | ? | 29.6% | ?
CCOc1cc(NC(=O)c2ccccn2)c(OCC)cc1NC(=O)CC(C)C | ? | 3.7µM* | 22.4% | 13.1µM*
O=C(COC(=O)CNC(=O)c1ccccc1F)Nc1cccnc1Cl | -4.4% | 17.4% | 4.8% | 12.2%
Cc1nc(N2CCN(Cc3ccc(Cl)cc3)CC2)c2oc3ccccc3c2n1 | 8.91µM* | ? | -0.4% | ?
COc1ccc(OC)c(NC(=O)C(C)OC(=O)c2cc3ccccc3[nH]2)c1 (stereo unspecified) | 11.2µM* | · | -1.6% | ·
SMILES | HCV inhibitor | Pf growth 96h | AMA1-RON2 inh | Pf growth 48h
CC(C)(C)c1ccc(C(=O)Nc2ccc(C(=O)NCc3cccnc3)cc2)cc1 | ? | -1.0% | -4.3% | 6.57µM*
O=C(Nc1cc(S(=O)(=O)N2CCOCC2)ccc1N1CCCC1)c1ccc2c(c1)S(=O)(=O)c1ccccc1C2=O | -9.6% | ? | -7.2% | ?
CCOC(=O)N1CCN(C(=O)c2cnn3c(C(F)F)cc(-c4ccc(C)cc4)nc23)CC1 | 1.2% | 31.4% | -3.8% | -3.7%
O=C(NCc1c(O)ccc2ccccc12)c1ccccc1 | -17.3% | 10.4µM* | -6.5% | ?
CCCCN(C)CCCNC(=O)C1CC(=O)N(Cc2ccc(OC)cc2)C1 (stereo unspecified) | 16.0% | 11.7µM* | 3.6% | 18.6%
CC[C@]12c3[nH]c4ccc(Cl)cc4c3CCN1C(=O)[C@@H](CC(=O)NCCc1ccccn1)C[C@@H]2C(=O)N1CCN(C(=O)C2CC2)CC1 | -23.6% | · | 62.5% | ·
Cc1ccc(-n2c(SCC(=O)NC3CCS(=O)(=O)C3)nc3ccccc3c2=O)cc1 (stereo unspecified) | -9.2% | -14.2% | 11.0% | 56.4%
O=C(COc1ccc(Br)cc1)NCCO | -4.5% | ? | 9.2% | 35.3%
O=c1c2ccccc2cnn1Cc1n[nH]c(=S)n1-c1ccccc1Cl | 9.0% | 0.6% | -10.8% | 19.4%
CN(C)S(=O)(=O)c1ccc(S(=O)(=O)NCc2cccs2)cc1 | 15.0% | ? | -8.8% | 16.6%
CCN(CC)S(=O)(=O)c1cc(NC(=O)c2cc(-c3ccccn3)nc3ccccc23)ccc1C | 14.1µM* | ? | -3.9% | 9.28µM*
COc1ccc(CCN2C(=O)C3C4C=CC(C3C2=O)C2C(=O)N(CCc3ccc(OC)c(OC)c3)C(=O)C42)cc1OC (stereo unspecified) | 4.47µM* | ? | 15.5% | ·
O=C(Nc1nnc(CCN2CCCCC2)s1)C1CCCCC1 | 10.6% | 13.1µM* | -0.2% | 6.7%
O=c1[nH]cnc2c1c(-c1ccccc1)cn2-c1cccc(Cl)c1 | 8.7% | ? | -12.7% | -23.2%
CCC(=O)N1CCN(c2ccccc2NC(=O)Cc2ccccc2)CC1 | ? | -2.0% | 38.0% | 10.4µM*
Cc1ccc(CN2CCSc3ccc(C(=O)NCCCN4CCN(C)CC4)cc32)cc1 | ? | ? | -21.3% | 14.7µM*
Cc1ccc(S(=O)(=O)c2cnc3cc(C)nn3c2N)cc1 | 22.8% | 5.86µM* | 1.6% | 214.8%
